The subject of assay [1] is Zika virus NS2B-NS3 protease (unlinked complex). Briefly: Primary screen GU Rhodamine qHTS for Zika virus inhibitors: Unlinked NS2B-NS3 protease assay (AID 1347159). Also: nearly all actives have a fitted effect of over 60% in size. The essentials: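 Compounds, tested up to 114 microM, were incubated for 15 minutes with 25 nM unlinked NS2B-NS3 protease at pH 8.0. Cleavage of 1.5 microM Rhodamine110 substrate was then followed by fluorescence for 15 minutes.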
(qHTS replaces the single test concentration by a dilution series.)

Assay [2] concerns Zika virus NS2B-NS3 protease (linked construct). Briefly: Primary screen NINDS Rhodamine qHTS for Zika virus inhibitors (AID 1347160). Also: nearly all actives have a fitted effect of over 55% in size. The method in brief: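 Percent inhibition, normalized to uninhibited and enzyme-free controls, is fitted to a 4-parameter Hill equation. Fluorescence change comes from a 15-min cleavage of 1.5 microM bis-peptide Rhodamine110 substrate by 25 nM linked NS2B-NS3 at room temperature.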

Assay [3] deals with Zika virus NS2B-NS3 protease. Briefly: Primary screen GU AMC qHTS for Zika virus inhibitors (AID 1347154). Also: nearly all actives have a fitted effect of over 70% in size. Also: potency is read from the fitted curve at half-maximal effect. The essentials:
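Unlinked Zika NS2B hydrophilic domain/NS3 protease domain noncovalent complex (25 nM final) in 10 mM Tris-HCl pH 8.0, 0.01% Tween 20, with AMC peptide substrate. Fluorescence (ex 340, em 450 nm) change over 15 min, room temperature; percent inhibition fitted to 4-parameter Hill equation.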

Assay [4] in a line: qHTS to identify inhibitors of the type 1 interferon - major histocompatibility complex class I in skeletal muscle: primary screen against the NCATS Pharmaceutical Collection (AID 1347407).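 Also: luminescence of HiBiT knocked into endogenous HLA-B as interferon-induced MHC class I level.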 The essentials: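 A qHTS format is used: 8-point, 1:5 compound series with 46 uM top final concentration, applied alongside 4 ng/ml IFN-beta to HLA-B*08:01-HiBiT knock-in myoblasts. Luminescence is measured after 24 h treatment.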

The structures appear in SMILES notation. Inconclusive results are not listed. Calls of active or inactive are those of the source. Calls follow the shape of the dose curve; as a rule, active = well fitted curve in the direction sought with a large enough effect; inconclusive = small, poorly fitted or top-dose-only effect, or another doubt; inactive = no such curve, though single readings can be large; an effect the other way counts as inactive or inconclusive.

`COc1c(Cl)cc2c([nH]c3cnccc32)c1NC(=O)c1cccnc1C`: the Potency result in assay [1] and in assay [2] was “inactive” each time.
Take `CC[C@@H](C)[C@H](NC(=O)[C@H](CC1CCCCC1)NC(=O)c1ccno1)C(=O)N1CCC2(CCc3ccccc32)CC1`: the Potency entry in assay [3] and in assay [2] was “inactive” throughout.
On to `CNC(=O)c1ccc(C)c(-n2c(C)cc(OCc3ccc(F)cc3F)c(Br)c2=O)c1`, for which the Potency entry in assay [3], in assay [1] and in assay [2] was “inactive” throughout.
Regarding `CCOc1cc(C(=O)Nc2ccc(Cl)c(-c3nc4ccccc4[nH]3)c2)cc(OCC)c1OCC`, the Potency entry in assay [1] and in assay [2] was “inactive” throughout.
In the case of `Cc1csc(NC(=O)c2sc3nc4c(c(C(F)(F)F)c3c2N)CCC4)n1`, the Potency result in assay [3], in assay [1] and in assay [2] was “inactive” each time.
`S=C(NCc1ccc2c(c1)OCO2)N1CCN(c2ncnc3c2oc2ccccc23)CC1`: the Potency entry in assay [1] and in assay [2] was “inactive” throughout.
Take `O=C1CCCC2=C1C(c1[nH]ncc1Cl)N=C(Nc1nc3ccccc3o1)N2` (configuration not stated): the Potency result in assay [3], in assay [1] and in assay [2] was “inactive” in each case.
Turning to `Cc1cc(Nc2nc(N[C@@H](C)c3ncc(F)cn3)ncc2Cl)n[nH]1`, the Potency result in assay [3], in assay [1] and in assay [2] was “inactive” throughout.
On to `O=c1[nH]c(-c2ccc(C(F)(F)F)cc2)nc2c1CSCC2`, for which the Potency entry in assay [3], in assay [1] and in assay [2] was “inactive” each time.
`C[C@H](NC(=O)Cc1cc(F)cc(F)c1)C(=O)N[C@@H]1C(=O)N(C)c2ccccc2-c2ccccc21`: the Potency result in assay [3] and in assay [2] was “inactive” throughout.
Regarding `O=C(Nc1cccnc1)N1CCC(Cc2cccc(Oc3ccc(C(F)(F)F)cn3)c2)CC1`, the Potency result in assay [3] and in assay [2] was “inactive” throughout.
Turning to `COc1ccc2nc(S(=O)Cc3ncc(C)c(OC)c3C)[nH]c2c1` (configuration not stated), in assay [3], the Potency entry is “inactive”. For the same compound, the outcome in assay [4] was inactive.
For the compound `Cn1cc(-c2ccc3nnc(C(F)(F)c4ccc5ncccc5c4)n3n2)cn1`, the Potency result in assay [1] and in assay [2] was “inactive” throughout.
In the case of `CC(C)(N)C(=O)N[C@H](COCc1ccccc1)C(=O)N1CCC2(CC1)CN(S(C)(=O)=O)c1ccccc12`, the Potency result in assay [3], in assay [1] and in assay [2] was “inactive” in each case.
In the case of `N#CC[C@H](C1CCCC1)n1cc(-c2ncnc3[nH]ccc23)cn1`, the Potency in assay [3] was 24.1 µM (active). Besides, the Potency result in assay [1] and in assay [2] was “inactive” in each case.

Source of the values: PubChem BioAssay (NCATS).
